Among the data in PubChem BioAssay AID624255 (Broad Institute, 2012) are inhibition values, retold here.

Hit rate of the full screen: of about 77,000 compounds, about 4,600 (6%) were called active. Roughly 1% stayed inconclusive and do not appear here. Many of the other results were omitted from the sample, so actives are more common in it than they were. Values without a mark were called inactive.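 The calls were made as follows: active = mean inhibition above about 93%, with at least 55% of replicates each passing it (limit read from the data, passing the limit was not always enough); inconclusive = only one of those two conditions holds; inactive = neither condition holds.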

This assay in a line: growth inhibition of T. cruzi in host fibroblasts – cell-based, beta-gal Tulahuen parasites, NIH3T3 host, luminescence, primary screen (AID 624255). Conditions: T. cruzi beta-gal in NIH3T3, GalScreen luminescence, 90 h; at 8.34 µM; hits give high values.
The inhibition is the change of the read-out against control, counted positive when it falls. For the compound `C[C@H]1CN([C@@H](C)CO)C(=O)c2cccc(NC(=O)Nc3ccccc3)c2O[C@H]1CN(C)S(=O)(=O)c1ccc(F)cc1`, the inhibition is -95%.

Consider `O=C(CN1CCOCC1)N1CCCCN2[C@H](CO)[C@H](c3ccc(-c4ccccc4)cc3)[C@@H]2C1`, for which the inhibition is 102% (active).

As for `C[C@@H]1CCCCO[C@H](CN(C)C(=O)Nc2ccc(C(F)(F)F)cc2)[C@H](C)CN([C@H](C)CO)C(=O)c2cc(NC(=O)Nc3ccc(C(F)(F)F)cc3)ccc2O1`, the inhibition was 120% (active).

As to `CCNC[C@@H]1[C@@H](c2ccccc2)[C@@H](CO)N1C(=O)Cc1ccccn1`, the inhibition is 31.9%.

With `COCC(=O)N1[C@H](CO)[C@@H](c2ccc(C#Cc3ccccc3F)cc2)[C@@H]1C#N`, the inhibition was 97.7% (active).

Consider `C[C@@H]1CN([C@H](C)CO)C(=O)CCCn2nncc2CO[C@@H]1CN(C)Cc1ccc(C(=O)Nc2ccccc2N)cc1`, for which the inhibition is 103% (active).

On to `CCCN(C)C[C@H]1OCCCC[C@@H](C)Oc2ccc(NC(=O)CCC(F)(F)F)cc2C(=O)N([C@H](C)CO)C[C@H]1C`, for which the inhibition is 67.3%.

Regarding `C[C@H](CO)N1C[C@H](C)[C@H](CN(C)Cc2ccc(C(F)(F)F)cc2)Oc2ccc(NS(=O)(=O)c3ccc(Cl)cc3)cc2C1=O`, the inhibition is 127% (active).

As to `COCC(=O)Nc1ccc2c(c1)OC[C@@H](C)N(Cc1cocn1)C[C@@H](C)[C@@H](OC)CN(C)C2=O`, the inhibition is -2.18%.

For `O=C(CN1CCOCC1)N1CCCCN2[C@@H](CO)[C@H](c3ccc(/C=C/c4ccccc4)cc3)[C@@H]2C1`, the inhibition was 102% (active).

As to `COCC#Cc1ccc([C@@H]2[C@H](CO)N3CCCCN(C(=O)CN(C)C)C[C@@H]23)cc1`, the inhibition is 107% (active).

In the case of `CO[C@@H](CN(C)S(=O)(=O)c1cccc(Cl)c1)[C@H](C)CN([C@H](C)CO)S(=O)(=O)c1cccc(Cl)c1`, the inhibition is 71.5%.

Consider `O=C(C[C@H]1CC[C@@H]2[C@H](COC[C@H](O)CN2S(=O)(=O)c2ccc(F)cc2)O1)NCCN1CCCCC1`, for which the inhibition is 7.58%.

Turning to `C[C@H]1CN([C@@H](C)CO)S(=O)(=O)c2ccc(C3=CCCC3)cc2O[C@H]1CN(C)Cc1cccc(C(=O)O)c1`, the inhibition is 18.6%.

On to `C[C@H](CO)N1C[C@H](C)[C@H](CN(C)Cc2ccc(Cl)c(Cl)c2)OCCCC[C@H](C)Oc2ccc(NC(=O)NC3CCCCC3)cc2C1=O`, for which the inhibition was 86.3%.

`CS(=O)(=O)N1CCCCN2[C@@H](CO)[C@@H](c3ccc(Br)cc3)[C@@H]2C1`: the inhibition was -42.1%.

Consider `CCNC(=O)[C@H]1[C@H](CO)[C@H]2Cn3c(cccc3=O)[C@H]2N1C(=O)C1CCCC1`, for which the inhibition is -9.09%.

For the compound `CC(C)NC(=O)Nc1ccc2c(c1)C(=O)N([C@@H](C)CO)C[C@H](C)[C@H](CN(C)C(=O)Nc1ccc(F)cc1)OCCCC[C@@H](C)O2`, the inhibition was 10.6%.

Consider `O=C(C[C@H]1C[C@H]2c3cc(NC(=O)c4ccc5c(c4)OCO5)ccc3O[C@H]2[C@@H](CO)O1)NCc1cccc(F)c1`, for which the inhibition was 38.1%.

As to `CC(C)C#Cc1ccc2c(c1)O[C@@H](CN(C)C(=O)NC(C)C)[C@H](C)CN([C@H](C)CO)S2(=O)=O`, the inhibition was 55.8%.

For `O=C(Nc1ccccc1)N[C@H]1CC[C@H](CCNC(=O)c2ccccc2F)O[C@H]1CO`, the inhibition was 22.8%.

As for `COc1ccc(S(=O)(=O)N[C@H]2C=C[C@@H](CC(=O)O)O[C@@H]2CO)cc1`, the inhibition is 8.59%.

As for `O=C(c1cccc(F)c1)N1CCCCN2[C@H](CO)[C@H](c3ccc(-c4ccncc4)cc3)[C@H]2C1`, the inhibition is 99.9% (active).

Consider `CN1C(=O)c2cc(NC(=O)c3ccccc3)ccc2OC[C@@H]2O[C@H](CC(=O)NCC3CC3)CC[C@@H]21`, for which the inhibition was -30.4%.

Regarding `C[C@H]1CN([C@@H](C)CO)C(=O)c2cc(C#Cc3ccc(F)cc3)cnc2O[C@@H]1CN(C)C(=O)Nc1ccc(F)cc1`, the inhibition is 25%.

Turning to `N#Cc1cccc(-c2ccc([C@H]3[C@H](CO)N4CCCCN(C(=O)Nc5cccc(F)c5)C[C@@H]34)cc2)c1`, the inhibition is 105% (active).

Regarding `CCC(=O)N1C[C@H](C)[C@H](OC)CN(C)C(=O)c2ccc(NC(=O)Nc3cccc(F)c3)cc2OC[C@@H]1C`, the inhibition was 24.9%.

As for `C[C@@H]1CN([C@@H](C)CO)C(=O)CCCn2cc(nn2)CO[C@@H]1CN(C)S(=O)(=O)c1cccc(F)c1`, the inhibition was -8.28%.

Take `CC(=O)N1[C@H](CNC(=O)C2CC2)[C@@H](c2ccc(-c3cccc(F)c3)cc2)[C@@H]1CO`: the inhibition is 98.8% (active).

As for `C[C@H]1CN([C@@H](C)CO)C(=O)Cc2cc(NS(=O)(=O)c3ccccc3)ccc2O[C@H]1CN(C)Cc1ccc(C(=O)Nc2ccccc2N)cc1`, the inhibition was 48%.

On to `COc1ccccc1C#Cc1ccc([C@@H]2[C@H](CO)N3CCCCN(CCC(F)(F)F)C[C@@H]23)cc1`, for which the inhibition was 42.4%.

In the case of `COc1cccc(S(=O)(=O)N[C@@H]2CC[C@@H](CCNC(=O)Cc3ccncc3)O[C@H]2CO)c1`, the inhibition is 80.6%.

Take `COc1ccc(S(=O)(=O)N2C[C@@H](O)COC[C@H]3O[C@H](CC(=O)N[C@H]4CCN(Cc5ccccc5)C4)CC[C@@H]32)cc1`: the inhibition was 77.6%.

On to `CN1CCN(C(=O)C[C@H]2C[C@@H]3c4cc(NC(=O)Nc5ccc(C(F)(F)F)cc5)ccc4O[C@@H]3[C@H](CO)O2)CC1`, for which the inhibition was -59.1%.

For the compound `Cc1ccc(-c2ccc([C@H]3[C@H](CO)N4CCCCN(Cc5cncnc5)C[C@@H]34)cc2)cc1`, the inhibition was 96% (active).

In the case of `O=C(C[C@H]1C=C[C@H](NC(=O)Nc2ccccc2F)[C@@H](CO)O1)NCc1ccc(Cl)cc1`, the inhibition was 27.5%.

As to `O=C(C[C@H]1C[C@H]2c3cc(NC(=O)CC4CC4)ccc3O[C@H]2[C@H](CO)O1)NCc1cc(F)ccc1F`, the inhibition was -48.8%.

Consider `Cc1noc(C)c1S(=O)(=O)Nc1ccc2c(c1)C(=O)N([C@@H](C)CO)C[C@H](C)[C@@H](CN(C)C(=O)Nc1cccc3ccccc13)OCCCC[C@H](C)O2`, for which the inhibition is 104% (active).

As for `O=C(C[C@H]1CC[C@@H]2[C@H](COC[C@@H](O)CN2C(=O)Nc2ccc(C(F)(F)F)cc2)O1)NCCc1ccncc1`, the inhibition was 57%.

For `CCCC#Cc1ccc([C@H]2[C@H]3CN(Cc4cncnc4)CCCCN3[C@H]2CO)cc1`, the inhibition was 63.2%.

In the case of `C[C@@H]1CCCCO[C@H](CN(C)S(=O)(=O)c2ccccc2)[C@@H](C)CN([C@@H](C)CO)C(=O)c2cc(NS(=O)(=O)c3ccccc3)ccc2O1`, the inhibition is 78.8%.

Take `O=C(C[C@@H]1CC[C@@H]2[C@H](COC[C@H](O)CN2S(=O)(=O)c2ccc(Cl)cc2)O1)N[C@@H]1CCN(Cc2ccccc2)C1`: the inhibition was 43.9%.

As to `O=C(CC1CC1)N1[C@@H]2CN(S(=O)(=O)c3ccc(F)cc3)c3ccccc3[C@@H]2[C@@H]1CO`, the inhibition was 19.2%.

As for `CC(C)CC#Cc1cnc2c(c1)C(=O)N([C@@H](C)CO)C[C@@H](C)[C@H](CN(C)C(=O)Cc1ccncc1)O2`, the inhibition was 107% (active).

Take `CC(=O)N1[C@H](CO)[C@H](c2ccc(-c3ccccc3)cc2)[C@H]1CNC(=O)C1CC1`: the inhibition is -0.382%.

Turning to `CCCNC(=O)[C@@H]1[C@@H](CO)[C@@H]2Cn3c(cccc3=O)[C@H]1N2C(=O)C1CC1`, the inhibition was 38.4%.

For the compound `C[C@@H]1CN([C@@H](C)CO)S(=O)(=O)c2ccc(C3=CCCC3)cc2O[C@H]1CN(C)C(=O)CC1CC1`, the inhibition was 36%.

In the case of `O=C(NC1CCCC1)[C@H]1[C@H](CO)[C@H]2Cn3c(cccc3=O)[C@H]2N1C(=O)NC1CCCC1`, the inhibition is -32.8%.

In the case of `CC(C)NC(=O)N1CCCCN2[C@@H](CO)[C@@H](c3ccc(C#C[C@@H](C)O)cc3)[C@@H]2C1`, the inhibition is 75.5%.

With `COc1ccccc1-c1cn(CC[C@H]2CC[C@H](NC(=O)C3CCOCC3)[C@@H](CO)O2)nn1`, the inhibition is 7.67%.

In the case of `COCC(=O)N1C[C@@H]2[C@H](c3ccccc31)[C@@H](CO)N2C(=O)C1CC1`, the inhibition was 65.2%.

Turning to `CC=Cc1ccc2n(c1=O)C[C@@H]1[C@@H](CO)[C@H](C(=O)N3CCc4ccccc4C3)N(C(=O)C3CCC3)[C@H]21` (mixture of isomers), the inhibition is 39.9%.

Consider `C[C@H]1CCCCO[C@@H](CN(C)Cc2ccc(C(F)(F)F)cc2)[C@@H](C)CN([C@@H](C)CO)C(=O)c2cc(NC(=O)Nc3ccccc3)ccc2O1`, for which the inhibition was 73.3%.

Consider `O=C(N[C@H]1CC[C@H](CCNS(=O)(=O)c2ccc(F)cc2)O[C@H]1CO)c1cccnc1`, for which the inhibition is 14.1%.

As to `C[C@@H]1CN([C@H](C)CO)S(=O)(=O)c2ccc(C3=CCCC3)cc2O[C@@H]1CN(C)C(=O)C1CCC1`, the inhibition is 52.9%.

Regarding `COc1ccc(S(=O)(=O)N2CCCCN3[C@H](C2)[C@H](c2ccc(C4=CCCC4)cc2)[C@@H]3CO)cc1`, the inhibition was 7.54%.

Consider `COc1ccc(CN(C)C[C@H]2Oc3ccc(NS(=O)(=O)c4ccc(C)cc4)cc3C(=O)N([C@@H](C)CO)C[C@H]2C)cc1`, for which the inhibition was 37.9%.

For `O=S(=O)(NC[C@H]1[C@@H](c2ccccc2)[C@@H](CO)N1CC1CC1)c1ccccc1`, the inhibition was 10.3%.

For the compound `O=C(Nc1ccc(F)cc1)N[C@@H]1CC[C@H](CC(=O)N2CCCCC2)O[C@H]1CO`, the inhibition is -3.48%.
